The campaign covered roughly 5,500 compounds. About 2,000 (36%) were called active. Roughly 18% stayed inconclusive and do not appear here. Rule as the data show it: active = normalized growth mostly below about 0.91 (no sharp cut-off); inconclusive = no clear call, values can overlap the other calls; inactive = mostly above about 0.92. The list shows a part of the results.
Assay: chemical genetic growth profiling, strain panel (AID 1159580);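 also: tested at 20 µM; growth read once vehicle control cultures reached saturation at 30 °C; 1 = growth at the plate median or of vehicle wells; lower values mean less growth of the strain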
Settings: S. cerevisiae deletion strains, growth OD

Measured: normalized growth

O=C(O)CCC(=O)Nc1ccc(S(=O)(=O)Nc2nccs2)cc1
active: locus YCL011C, strain gbp2, stronger effect = lower value 0.728
inactive: locus YAL021C, strain ccr4, stronger effect = lower value 1 | locus YAL026C, strain drs2, stronger effect = lower value 1 | locus YAL030W, strain snc1, stronger effect = lower value 1.03 | locus YBL061C, strain skt5, stronger effect = lower value 0.994 | locus YBR009C, strain hhf1, stronger effect = lower value 1.02 | locus YBR023C, strain chs3, stronger effect = lower value 0.993 | locus YBR171W, strain sec66, stronger effect = lower value 0.997 | locus YBR231C, strain swc5, stronger effect = lower value 0.996 | locus YBR279W, strain paf1, stronger effect = lower value 0.989 | locus YCL016C, strain dcc1, stronger effect = lower value 0.985 | locus YCL061C, strain MRC1, stronger effect = lower value 0.996 | locus YCL069W, strain vba3, stronger effect = lower value 1 | locus YCR088W, strain abp1, stronger effect = lower value 0.994 | locus YDL005C, strain med2, stronger effect = lower value 0.987 | locus YDL040C, strain nat1, stronger effect = lower value 0.999 | locus YDR001C, strain nth1, stronger effect = lower value 1 | locus YDR069C, strain doa4, stronger effect = lower value 1 | locus YDR137W, strain rgp1, stronger effect = lower value 0.989 | locus YDR159W, strain sac3, stronger effect = lower value 0.922 | locus YDR195W, strain ref2 0.967 | locus YDR297W, strain sur2, stronger effect = lower value 1.01 | locus YDR334W, strain swr1, stronger effect = lower value 0.989 | locus YDR335W, strain msn5, stronger effect = lower value 0.992 | locus YDR392W, strain spt3, stronger effect = lower value 0.912 | locus YEL003W, strain gim4, stronger effect = lower value 1.02 | locus YEL037C, strain rad23, stronger effect = lower value 1.01 | locus YEL061C, strain CIN8 (second series), stronger effect = lower value 1.02 | locus YER015W, strain faa2, stronger effect = lower value 1 | locus YER016W, strain bim1, stronger effect = lower value 0.981 | locus YER111C, strain swi4, stronger effect = lower value 1.01 | locus YER155C, strain BEM2 (second series), stronger effect = lower value 0.981 | locus YFR010W, strain ubp6, stronger effect = lower value 1 | locus YGL167C, strain pmr1, stronger effect = lower value 0.995 | locus YGL173C, strain kem1, stronger effect = lower value 0.987 | locus YGL227W, strain vid30, stronger effect = lower value 0.994 | locus YGL240W, strain doc1, stronger effect = lower value 1 | locus YGL253W, strain hxk2, stronger effect = lower value 1 | locus YHR013C, strain ard1, stronger effect = lower value 0.983 | locus YHR027C, strain rpn1, stronger effect = lower value 0.991 | locus YHR030C, strain SLT2, stronger effect = lower value 1.04 | locus YHR079C, strain IRE1, stronger effect = lower value 1.06 | locus YHR142W, strain chs7, stronger effect = lower value 1 | locus YJL092W, strain hpr5, stronger effect = lower value 1 | locus YJL095W, strain BCK1 (second series), stronger effect = lower value 0.996 | locus YJL095W, strain BCK1, stronger effect = lower value 1.01 | locus YJL115W, strain asf1, stronger effect = lower value 0.997 | locus YJL129C, strain trk1, stronger effect = lower value 0.994 | locus YJL154C, strain vps35, stronger effect = lower value 0.99 | locus YJL164C, strain tpk1, stronger effect = lower value 0.998 | locus YJL166W, strain qcr8, stronger effect = lower value 1 | locus YJL187C, strain SWE1, stronger effect = lower value 1.01 | locus YJR066W, strain TOR1, stronger effect = lower value 0.998 | locus YKL160W, strain elf1, stronger effect = lower value 1.01 | locus YKR026C, strain gcn3, stronger effect = lower value 1 | locus YKR091W, strain srl3, stronger effect = lower value 0.998 | locus YLL001W, strain dnm1, stronger effect = lower value 1.01 | locus YLL026W, stronger effect = lower value 0.987 | locus YLL041C, strain sdh2, stronger effect = lower value 1.01 | locus YLR027C, strain aat2, stronger effect = lower value 1.01 | locus YLR113W, strain HOG1, stronger effect = lower value 1.02 | locus YLR221C, strain rsa3, stronger effect = lower value 1 | locus YLR258W, strain gsy2, stronger effect = lower value 0.993 | locus YLR262C, strain YPT6 (second series), stronger effect = lower value 1.01 | locus YLR320W, strain mms22, stronger effect = lower value 0.976 | locus YLR342W, strain FKS1, stronger effect = lower value 1 | locus YLR357W, strain rsc2, stronger effect = lower value 0.991 | locus YLR370C, strain arc18, stronger effect = lower value 1 | locus YLR384C, strain iki3, stronger effect = lower value 1 | locus YML120C, strain ndi1, stronger effect = lower value 1.02 | locus YMR058W, strain fet3, stronger effect = lower value 1 | locus YMR125W, strain sto1, stronger effect = lower value 0.977 | locus YMR129W, stronger effect = lower value 0.977 | locus YMR205C, strain PFK2, stronger effect = lower value 0.985 | locus YMR231W, strain pep5, stronger effect = lower value 1 | locus YNL071W, strain lat1, stronger effect = lower value 1.01 | locus YNL183C, strain NPR1, stronger effect = lower value 0.968 | locus YNL209W, strain ssb2, stronger effect = lower value 1 | locus YNL248C, strain rpa49, stronger effect = lower value 1.02 | locus YNL322C, strain KRE1 (second series), stronger effect = lower value 0.966 | locus YNR049C, strain mso1, stronger effect = lower value 0.999 | locus YOR001W, strain rrp6, stronger effect = lower value 0.998 | locus YOR070C, strain gyp1, stronger effect = lower value 0.998 | locus YOR080W, strain dia2, stronger effect = lower value 0.987 | locus YOR083W, strain WHI5, stronger effect = lower value 0.938 | locus YOR106W, strain vam3, stronger effect = lower value 0.979 | locus YOR231W, strain MKK1, stronger effect = lower value 1.07 | locus YOR265W, strain rbl2, stronger effect = lower value 1.01 | locus YOR270C, strain vph1, stronger effect = lower value 1.03 | locus YOR290C, strain snf2, stronger effect = lower value 0.984 | locus YPL051W, strain arl3, stronger effect = lower value 0.995 | locus YPL078C, strain atp4, stronger effect = lower value 0.984 | locus YPL106C, strain sse1, stronger effect = lower value 0.944 | locus YPL240C, strain hsp82, stronger effect = lower value 0.995 | locus YPL256C, strain CLN2, stronger effect = lower value 1.01

From PubChem BioAssay AID1159580 (chemical genetic matrix, 2015)
